This is an account of results in PubChem BioAssay.

SMILES strings stand for the structures. The source made the active and inactive calls.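 Rule for the calls, unless noted: active = fluorescence slope after compound addition differing from the mean of all screened samples at 99.7% confidence, in either direction; inactive = the rest.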

The nature of assay [1]: inhibitors of TNFa-induced NFkB p65 translocation, primary screen, imaging, HUVEC, MLSMR starter and 10KST1 sets (AID 438;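 active = inhibition above 20% together with a positive visual image hit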;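 note: compound added about 3h40 before a 20 min TNFalpha stimulation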;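 for inhibition: signal is the nuclear over cytoplasmic p65 intensity ratio per well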). Conditions: HUVEC TNFa-induced p65 nuclear translocation; cell count: measured here: nuclei count (cytotoxicity indicator), at 2.08 µM; inhibition: at 2 µM, stronger effect = higher value, 0% TNFa-plus-vehicle, 100% no-TNFa wells.
A short description of assay [2]: inhibitors of mutant huntingtin aggregation, primary screen, imaging, exon1htt(103Q)mCFP cells, high-content imaging (AID 483;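 active = visual image review flags a hit and inhibition of aggregation exceeds 20%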;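 note: compound exposure lasted 3 days before fixation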;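 for nuclei count: percent of the per-plate median nuclei count of sample wells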). To be noted: exon1htt(103Q)mCFP cell line, aggregate imaging, at 2 µM; inhibition of aggregation: stronger effect = higher value; nuclei count: measured here: cell count, toxicity.
The nature of assay [3]: inhibitors of E-selectin induction by TNFa, primary screen, imaging, HUVEC, immunofluorescence, MLSMR starter and 10KST1 sets (AID 487;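 active = visually confirmed hit in the image check and inhibition above 20%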;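 for inhibition: signal is fraction of cell area covered by stained E-selectin grains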;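 for nuclei count: 100% = median nuclei count of all wells on the same plate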). Conditions: HUVEC TNFalpha-induced E-selectin immunofluorescence imaging, at 2 µM; inhibition: stronger effect = higher value; nuclei count: measured here: cell number, toxicity.
Assay [4] concerns the target Voltage-gated potassium channel subunit beta-2 (Rattus norvegicus) (UniProt P62483). Kind of assay: KvBeta enzyme negative modulators, primary screen, biochemical, NADPH fluorescence (AID 622;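 active = fluorescence slope higher than the sample average by over 3 SD, cut at about -0.22 in these data, passing the limit was not always enough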;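 note: slope of raw intensity against log time taken from 70 to 1610 s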). To be noted: recombinant KvBeta, 4-cyanobenzaldehyde reduction, at 10 µM, stronger effect = higher value.
Assay [5] shares this target. Nature of the assay: KvBeta positive modulators, primary screen, biochemical, NADPH fluorescence (AID 623;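 active = NADPH fluorescence slope more negative than the mean of all samples by about 3 SD, 99.7% confidence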;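 note: fluorescence intensity change per second fitted from 20 to 320 s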). Conditions: Recombinant KvBeta, NADPH fluorescence decrease slope, 10 min; at 10 µM; stronger effect = lower value.
Assay [6] concerns the target Alpha-2C adrenergic receptor (Homo sapiens) (UniProt P18825). Nature of the assay: modulators of alpha2C/GIRK thallium flux, primary screen, cell-based, HEK293 alpha2C/GIRK1/2 (AID 624).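 Note: slope of fluorescence ratio to pre-addition baseline per second over 15 to 24 s.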 To be noted: thallium flux BTC fluorescence, at 10 µM, actives lie on both sides.
The nature of assay [7]: inhibitors of Sendai virus-induced IRF3 signaling, primary screen, TLR/RLR signaling modifier project, cell-based, Sendai virus stimulus, luciferase, 10K MLSCN set (AID 602276;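 active = inhibition at or above 50% at 10 µM; inactive = inhibition below 50%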;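 note: firefly luciferase from ISG56 promoter only with Renilla not read in this screen; 0% = Sendai virus plus DMSO and 100% = medium plus DMSO without virus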). Conditions: HEK293 RL24 IRF3 luciferase reporter, at 10 µM, stronger effect = higher value. (Reporter assays use an easily measured gene product as a stand-in for the process of interest.)
The nature of assay [8]: inhibitors of poly I:C-induced TLR3 signaling, primary screen, cell-based, poly I:C stimulus, luciferase, 10K MLSCN set (AID 602277;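 active = inhibition of the reporter signal at or above 50%; inactive = inhibition below 50%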). Conditions: HEK293-TLR3 RL24 IRF3 luciferase reporter, at 10 µM, stronger effect = higher value.

Sequence of Alpha-2C adrenergic receptor (Homo sapiens) (P18825 whole entry, looked up): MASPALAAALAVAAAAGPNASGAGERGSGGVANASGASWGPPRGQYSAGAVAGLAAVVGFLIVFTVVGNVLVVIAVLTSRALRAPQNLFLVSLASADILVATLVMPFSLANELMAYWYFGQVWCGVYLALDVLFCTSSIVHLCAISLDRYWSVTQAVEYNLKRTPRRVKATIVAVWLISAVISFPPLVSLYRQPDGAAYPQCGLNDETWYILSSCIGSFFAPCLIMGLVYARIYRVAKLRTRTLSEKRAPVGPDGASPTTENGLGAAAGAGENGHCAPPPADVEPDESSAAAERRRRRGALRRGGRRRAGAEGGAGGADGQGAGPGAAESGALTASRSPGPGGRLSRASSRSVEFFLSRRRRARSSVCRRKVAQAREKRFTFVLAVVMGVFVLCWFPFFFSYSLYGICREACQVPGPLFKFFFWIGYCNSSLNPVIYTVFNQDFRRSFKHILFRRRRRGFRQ
Sequence of Voltage-gated potassium channel subunit beta-2 (Rattus norvegicus) (P62483 whole entry, looked up): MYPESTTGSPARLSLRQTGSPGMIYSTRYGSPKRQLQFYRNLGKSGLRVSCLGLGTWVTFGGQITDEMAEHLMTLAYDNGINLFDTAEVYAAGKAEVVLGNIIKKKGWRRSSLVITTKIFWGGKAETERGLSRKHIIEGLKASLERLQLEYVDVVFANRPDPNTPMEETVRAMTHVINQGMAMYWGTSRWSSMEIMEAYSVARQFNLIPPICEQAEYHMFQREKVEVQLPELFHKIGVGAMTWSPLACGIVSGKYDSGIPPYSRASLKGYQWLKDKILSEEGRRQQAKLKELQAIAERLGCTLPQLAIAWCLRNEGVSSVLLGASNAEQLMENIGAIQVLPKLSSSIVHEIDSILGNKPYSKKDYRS

The term inhibition denotes the change of the read-out against control, counted positive when it falls. Turning to `COC(=O)c1ccc(Cl)c(NC(C)=O)c1`, the cell count in assay [1] was found to be 367. In addition, the inhibition in assay [1] is 1.8% (inactive); in assay [3], -48.4% (inactive); in assay [7], 4.64% (inactive); in assay [8], 34.3% (inactive). Besides, in assay [2], the inhibition of aggregation is -20.6% (inactive). Besides, the nuclei count worked out at 110% in assay [2] and 78.5% in assay [3]. Moreover, in assay [4], the fluorescence slope is -0.433 (inactive). Besides, the NADPH fluorescence slope in assay [5] is -4.1e-05 (inactive). In addition, in assay [6], the slope was 0.00415 (inactive).
With `CC(C)c1nnc(NC(=O)CCC(=O)NCc2ccc3c(c2)OCO3)s1`, in assay [1], the cell count stood at 571. In addition, the inhibition in assay [1] was 11.2% (inactive); in assay [3], 21.4% (inactive); in assay [7], 14.1% (inactive); in assay [8] it was 13.8% (inactive). Moreover, the inhibition of aggregation in assay [2] was -5.1% (inactive). The nuclei count in assay [2] was determined as 95.8%; in assay [3], 97.3%. Also, in assay [4], the fluorescence slope was -0.404 (inactive). Moreover, in assay [5], the NADPH fluorescence slope was -4.6e-05 (inactive). Moreover, the slope in assay [6] is 0.00581 (inactive).
As for `CCOc1ccc(-c2nnn(CC(=O)N3CCN(c4ccc(F)cc4)CC3)n2)cc1OCC`, in assay [1], the cell count amounted to 583. The inhibition is -9.5% (inactive) in assay [1], 25% (inactive) in assay [3], 16.8% (inactive) in assay [7] and 14% (inactive) in assay [8]. Moreover, in assay [2], the inhibition of aggregation was -17.1% (inactive). For the same compound, the nuclei count in assay [2] came out at 119%; in assay [3] it was 101%. Further, the fluorescence slope in assay [4] was -0.642 (inactive). Besides, the NADPH fluorescence slope in assay [5] is -1.5e-05 (inactive). Also, the slope in assay [6] is 0.00403 (inactive).
On to `C=CCn1c(SCc2cccc(C#N)c2)nnc1-c1ccccc1O`, for which the cell count in assay [1] stood at 658. Besides, the inhibition is -2.3% (inactive) in assay [1], -18.9% (inactive) in assay [3], 27.6% (inactive) in assay [7] and 46% (inactive) in assay [8]. The inhibition of aggregation in assay [2] was 5.6% (inactive). The nuclei count in assay [2] was 102%; in assay [3] it was 110%. For the same compound, in assay [4], the fluorescence slope is -0.574 (inactive). For the same compound, in assay [5], the NADPH fluorescence slope is 1.6e-05 (inactive). For the same compound, the slope in assay [6] is 0.00698 (inactive).
For `COc1ccc(N2CCN(Cc3nc4c(c(=O)n(C)c(=O)n4C)n3Cc3ccccc3C)CC2)cc1`, the cell count in assay [1] amounted to 719. The inhibition in assay [1] is -14% (inactive); in assay [3], -7.8% (inactive); in assay [7], 14.4% (inactive); in assay [8] it was 39.9% (inactive). Also, the inhibition of aggregation in assay [2] is 5.8% (inactive). Besides, the nuclei count in assay [2] was determined as 100%; in assay [3], 129%. The fluorescence slope in assay [4] was -0.428 (inactive). In assay [5], the NADPH fluorescence slope was -2.3e-05 (inactive). For the same compound, the slope in assay [6] was 0.00487 (inactive).
Turning to `Nn1cnnc1SCC(=O)Nc1ccc2c(c1)OCCO2`, the cell count in assay [1] came out at 553. In addition, the inhibition is 7.2% (inactive) in assay [1], -74.7% (inactive) in assay [3], 1.38% (inactive) in assay [7] and -17% (inactive) in assay [8]. The inhibition of aggregation in assay [2] was -23.3% (inactive). Besides, the results for the nuclei count in assay [2] and in assay [3] were 96% and 208%, respectively. Moreover, in assay [4], the fluorescence slope was -0.351 (inactive). Further, the NADPH fluorescence slope in assay [5] is -8.3e-06 (inactive). The slope in assay [6] is 0.00546 (inactive).
Turning to `COc1cc(C2NC(=O)NC(C)=C2C(=O)OCC2CCCO2)ccc1O` (stereo not drawn), the cell count in assay [1] worked out at 401. In addition, the inhibition in assay [1] was 1.8% (inactive); in assay [3] it was -105% (inactive); in assay [7], 1.44% (inactive); in assay [8], 24.7% (inactive). Also, in assay [2], the inhibition of aggregation is -5.3% (inactive). Also, the nuclei count in assay [2] was found to be 112%; in assay [3], 114%. The fluorescence slope in assay [4] was -0.489 (inactive). Also, the NADPH fluorescence slope in assay [5] is -3.4e-05 (inactive). Also, the slope in assay [6] was 0.00604 (inactive).
Take `CCCCCC1CC(CC(C)C(=O)Nc2nncs2)C(=O)O1` (stereo not drawn): the cell count in assay [1] came to 629. The inhibition in assay [1] was -7.3% (inactive); in assay [3], -68% (inactive); in assay [7], 11.3% (inactive); in assay [8] it was 20.7% (inactive). Further, the inhibition of aggregation in assay [2] is -20.6% (inactive). The nuclei count in assay [2] was found to be 112%; in assay [3], 85.5%. In addition, in assay [4], the fluorescence slope is -0.369 (inactive). Also, the NADPH fluorescence slope in assay [5] is 2.3e-05 (inactive). In assay [6], the slope was 0.00624 (inactive).
